Screens (PubChem)
Her2 expr inh: inhibitors of Her2 protein expression, primary screen, SKBR-3 cells, AlphaScreen, 66K library | AID 645, 2007 | SKBR-3 HER2 protein level, 18-24 h; stronger effect = lower value | 65,000 tested, 0.69% active | HER2 level % of control, % at 10 µM;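 active means HER2 level under 5% of the carrier-only control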;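 further: 100% = DMSO carrier and 0% = 500 nM PU-H71 HSP90 inhibitor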
MMP-13 inhibitor: human MMP13 inhibitors, primary screen, biochemical, FRET peptide cleavage | MMP-13 fTHP FRET cleavage, Mca fluorescence | inhibition, % at 4 µM | 65,000 tested, 0.07% active | Collagenase 3 (Homo sapiens), P45452;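 active means inhibition above the mean of compound-free control plate wells plus 3 SD, cut at about 14% in these data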;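 further: 0% = DMSO wells and 100% = wells with reference MMP-13 inhibitor after basal subtraction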
SK-BR-3 tox 24h: SK-BR-3 proliferation inhibitors, primary screen, cell-based, human, 24 h | SK-BR-3 viability, CellTiter-Glo ATP luminescence; stronger effect = lower value | viability, % at 10 µM | 41,000 tested, 0.47% active;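 active means viability at or below the median of all test compounds minus 3 SD, in both replicates if run twice, cut at about 45% in these data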;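 further: 100% = median untreated cell wells and 0% = median positive control drug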
Active calls of the source: *. Only some compounds are listed: those with a hit (about 0.94% of all), similar ones and a draw of the others.

c1ccc(Cc2nn3c(COc4ccccc4)nnc3s2)cc1 was read as Her2 expr inh -21*, MMP-13 inhibitor 5 and SK-BR-3 tox 24h 100.
For O=C(O)Cn1c2c(c3ccccc31)CCCC2 the results were Her2 expr inh 88 and MMP-13 inhibitor -8.
Screening CCCNS(=O)(=O)c1ccc(CCC(=O)N2CCC(C)CC2)cc1 returned Her2 expr inh 83, MMP-13 inhibitor 6 and SK-BR-3 tox 24h 85.
For CCC(C)Sc1nc2c(c(=O)[nH]c(=O)n2C)n1Cc1ccccc1Cl (stereo unspecified) the results were Her2 expr inh 86 and MMP-13 inhibitor 1.
CC1=CC(C)(C)Nc2ccc(OC(=O)c3ccco3)cc21 was read as Her2 expr inh -20*, MMP-13 inhibitor 4 and SK-BR-3 tox 24h 14*.
`Cc1cc(NC(=O)C2COc3ccccc3O2)no1` (stereo unspecified) gave Her2 expr inh 102 and MMP-13 inhibitor 5.
For Cc1ccc(Cn2nnc3c(=O)n(Cc4cccc(C)c4)cnc32)cc1 the results were Her2 expr inh 136 and MMP-13 inhibitor 14*.
Screening O=C(c1noc2c1CCc1ccccc1-2)N1CCc2ccccc2C1 returned Her2 expr inh 87, MMP-13 inhibitor 3 and SK-BR-3 tox 24h 93.
Screening CC(C)(C)C(=O)NC1CCN(S(=O)(=O)c2cccc(C(F)(F)F)c2)CC1 returned Her2 expr inh 72, MMP-13 inhibitor -5 and SK-BR-3 tox 24h 23*.
Cc1noc(C)c1CSc1nnc2sc3ccccc3n12 was read as Her2 expr inh 122 and MMP-13 inhibitor 0.
For N#C/C(=C/c1ccc(N2CCCCCC2)o1)c1ccc(F)cc1 the results were Her2 expr inh -14*, MMP-13 inhibitor 3 and SK-BR-3 tox 24h 89.
For O=C(CN(CCO)c1ccccc1)NC12CC3CC(CC(C3)C1)C2 the results were Her2 expr inh 108, MMP-13 inhibitor 1 and SK-BR-3 tox 24h 93.
For Cc1nnc(SCC(=O)NCCN2C(=O)CSC2=O)s1 the results were Her2 expr inh 47 and MMP-13 inhibitor 3.
`Cc1c(Cl)cccc1NC(=O)NC1CCCCC1` gave Her2 expr inh 106, MMP-13 inhibitor 1 and SK-BR-3 tox 24h 83.
Screening CCOC(=O)c1ccc(NC(=O)Cn2cc3c(n2)CCC(C)C3)cc1 (stereo unspecified) returned Her2 expr inh 79 and MMP-13 inhibitor 5.
c1ccc(-n2c(-c3ccncc3)nnc2-c2ccco2)cc1 was read as Her2 expr inh 82, MMP-13 inhibitor -5 and SK-BR-3 tox 24h 89.
Screening O=S(=O)(c1ccc2ccccc2c1)N(CC(O)CN1CCOCC1)c1ccccc1 (stereo unspecified) returned Her2 expr inh 100, MMP-13 inhibitor 0 and SK-BR-3 tox 24h 85.
Screening O=C(NC(=Nc1ccccc1)N1CCOCC1)Nc1ccccc1 returned Her2 expr inh 81 and MMP-13 inhibitor 16*.
CC(C)CCN(C)C1CCN(S(=O)(=O)c2cccc(C(F)(F)F)c2)CC1 was read as Her2 expr inh 106 and MMP-13 inhibitor -7.
O=C(Oc1ccc2c(c1)OCO2)c1cc2c(s1)CCC2 was read as Her2 expr inh -7.5* and MMP-13 inhibitor 2.
CCn1c(=O)n(CC(=O)NC2CCCC(C)C2C)c(=O)c2ccccc21 (stereo unspecified) was read as Her2 expr inh 76, MMP-13 inhibitor -7 and SK-BR-3 tox 24h 84.
Screening Oc1cccc2ccc(Nc3ccccn3)nc12 returned Her2 expr inh -20* and MMP-13 inhibitor 5.
Cn1c(=O)[nH]c(=O)c2c1nc(N1CCCCC1)n2CCCSc1nc2ccccc2s1 was read as Her2 expr inh 88, MMP-13 inhibitor 3 and SK-BR-3 tox 24h 83.
O=c1[nH]cnc2scc(-c3ccc(F)cc3)c12 was read as Her2 expr inh 146, MMP-13 inhibitor 7 and SK-BR-3 tox 24h 88.
`CC(=O)C(Sc1ncnc2c1nnn2-c1ccc(F)cc1)C(=O)N(C)C` (stereo unspecified) gave Her2 expr inh -10* and MMP-13 inhibitor 4.
For Cc1nnc2n(-c3ccccc3)c(=O)c3c4c(sc3n12)CCCC4 the results were Her2 expr inh 97, MMP-13 inhibitor -4 and SK-BR-3 tox 24h 83.
Screening Cc1ccc(CCP(=O)(O)CN2CCCCC2)cn1 returned Her2 expr inh 116 and MMP-13 inhibitor 0.
For c1coc(-c2nnc3sc(-c4cccs4)nn23)c1 the results were Her2 expr inh 63, MMP-13 inhibitor -2 and SK-BR-3 tox 24h 152.
